FBW7 activator = human FBW7 E3 ligase activation, primary screen | Q969H0 | normalized activity (activation), % at 26.1 µM | 0.13% of 650,000 active | AlphaScreen FBW7–phospho-cyclin E peptide binding, activator screen; in the data active = normalized activity above about 1.9%;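 also: purified mutant Fbw7 with reduced substrate affinity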
TEAD-YAP block = TEAD-YAP interaction inhibition | AID 1259422 | HEK-TIYL cells, TEAD-Gal4/YAP UAS-luciferase luminescence | 1.4% of 640,000 active | inhibition, % at 9.12 µM; in the data active = inhibition above about 32%
GPR151 activ = activates the human receptor GPR151; PathHunter beta-arrestin GPR151 cells, luminescence; activation, % at 11.2 µM; 1% of 650,000 active; Q8TDV0; in the data active = activation above about 4.9%
MITF primary = human MITF inhibition, primary screen. O75030. AlphaScreen MITF homodimerization, bead proximity signal. inhibition, % at 2.6 µM. 0.91% of 650,000 active. AID 1259374; in the data active = inhibition above about 50%
Target sequence (O75030 whole entry, looked up): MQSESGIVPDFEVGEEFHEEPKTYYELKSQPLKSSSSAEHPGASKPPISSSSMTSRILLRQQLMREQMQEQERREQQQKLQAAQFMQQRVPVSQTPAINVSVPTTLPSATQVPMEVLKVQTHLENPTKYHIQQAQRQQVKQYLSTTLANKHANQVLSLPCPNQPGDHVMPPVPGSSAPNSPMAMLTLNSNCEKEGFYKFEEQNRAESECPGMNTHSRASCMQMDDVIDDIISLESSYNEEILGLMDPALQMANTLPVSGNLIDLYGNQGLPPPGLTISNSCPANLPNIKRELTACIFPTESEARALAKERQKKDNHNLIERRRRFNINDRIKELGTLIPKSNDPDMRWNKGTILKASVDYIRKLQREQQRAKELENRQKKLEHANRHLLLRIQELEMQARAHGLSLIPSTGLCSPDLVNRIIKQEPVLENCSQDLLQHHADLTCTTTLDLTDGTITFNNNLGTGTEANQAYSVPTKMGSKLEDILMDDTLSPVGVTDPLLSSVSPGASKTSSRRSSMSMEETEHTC
Each line names hits and unclear results; the compound was inactive in the other large screens. The list is not random: actives were taken first. Their share in the collection is about 3.4%.

Cc1cc(C)c(C#N)c(SCC(=O)Nc2nccs2)n1	none
Cc1ccccc1C1CC(=O)Nc2ccc3ccccc3c21 (configuration not stated)	TEAD-YAP block 38
O=C(Nc1cccc(OC(=O)c2ccc(Cl)cc2)c1)c1ccc([N+](=O)[O-])cc1	TEAD-YAP block 32
O=C(O)C1Nc2c(O)cccc2C2C=CCC12 (configuration not stated)	MITF primary 107.8
COc1ccccc1N1CCN(c2nnnn2-c2ccccc2)CC1	TEAD-YAP block 36.8
O=C(CN1c2cccc3cccc(c23)S1(=O)=O)Nc1ccc(F)c(F)c1	none
O=C(CCCCn1c(=O)c2ccccc2n(Cc2ccc(F)cc2Cl)c1=O)NCc1cccs1	none
CCOc1cc(/C=N/N=C(N)N)ccc1OCc1ccccc1	TEAD-YAP block 40
COc1ccc(-n2c(SCC(=O)Nc3ccc([N+](=O)[O-])cc3Cl)nc3[nH]ncc3c2=O)cc1	TEAD-YAP block 32
COc1ccccc1-c1nc(C2CCCN(C(=O)CC(C)CC(=O)O)C2)n2ccccc12 (configuration not stated)	none
CCC(=O)/C=C1/Sc2ccc(OC)cc2N1CCO	none
CC(=O)N(Cc1ccc(F)cc1)Cc1cc2cc3c(cc2[nH]c1=O)OCCO3	none
Cc1ccc(C(=O)NC2CCCCCC2)cc1	TEAD-YAP block 49
COc1ccccc1C(=O)Nc1nc2ccc(NC(C)=O)cc2s1	none
COc1cccc(Nc2nc(-c3cc(OC)c(OC)c(OC)c3)nc3ccccc23)c1	TEAD-YAP block 37
CC(C)CNC(=O)CC(=O)N/N=C/c1cccc(Cl)c1	none
CCC1(C)NC(=O)N(/N=C/c2cc(Cl)cc([N+](=O)[O-])c2O)C1=O (configuration not stated)	none
Cc1c(C(=O)NCc2ccccc2Cl)oc2ccc(S(=O)(=O)N3CCOCC3)cc12	FBW7 activator 2.4
CS(=O)(=O)N(CC(=O)Nc1ccc(Cl)c(Cl)c1)c1ccc2c(c1)OCO2	none
CCN1CCN(C(=O)C2CCN(Cc3cc(Br)c(O)c(OC)c3)CC2)CC1	none
CCOc1cc(C#N)c(NC(=O)c2cccnc2)cc1OCC	TEAD-YAP block 55
CCc1ccccc1NC(=O)c1sc2nc3c(c(-c4ccco4)c2c1N)CCCCC3	none
CCOC(=O)c1[nH]c2c(c1C)C(=O)CC(c1ccccc1)C2 (configuration not stated)	TEAD-YAP block 47
O=C(Nc1cccc(O)c1)c1cc(-c2ccc(Br)cc2)on1	TEAD-YAP block 74
COc1cc(-c2nc(Nc3ccccc3F)c3ccccc3n2)cc(OC)c1OC	TEAD-YAP block 32
Cc1ccc(OCCCCCNCCO)cc1	none
OCCCNc1ncnc2sc(-c3ccccc3)cc12	none
N#C/C(=C\c1ccco1)C(=O)Nc1ccccc1F	FBW7 activator 2.1
COc1ccccc1C1NC(=O)c2[nH]nc(-c3ccc(C)cc3)c21 (configuration not stated)	TEAD-YAP block 55.1
O=C(CCl)N(C1CCCCC1)C1CCS(=O)(=O)C1 (configuration not stated)	TEAD-YAP block 70
Cc1ccc(-n2cc3c(c(C#N)c2=N)CC(C)(C)CC3=O)cc1C	none
COc1cccc(N2C(=O)/C(=C/c3ccc([N+](=O)[O-])s3)C(=O)NC2=S)c1	none
Cc1nc2ccc(C(=O)NC3CCCCCC3)cc2nc1C	TEAD-YAP block 50
CCOc1ccccc1NC(=O)c1cccs1	none
O=C(O)CN1C(=O)/C(=C\c2ccc(O)cc2O)SC1=S	MITF primary 87.5
COc1cc(C(=O)Nc2ccc(I)cc2)cc(OC)c1OC	TEAD-YAP block 34.7
O=C(O)CCc1ccc(-c2cnn3c(N4CCC(O)CC4)ccnc23)cc1	TEAD-YAP block 37
Cc1ccc2nc(C)c(C(=O)NC(C)C)n2c1	FBW7 activator 1.9
Nc1nc2ccc(Cc3nc4ccccc4o3)cc2s1	none
Cc1cc(C)n(CCNC2CCN(c3cccc(NC(=O)C4CC4)c3)CC2)n1	none
COc1ccc(C(=O)NC(=S)Nc2cccc(OC)c2)cc1	none
Nc1ccccc1S(=O)(=O)NCC(=O)O	none
Cc1ccc(OCC(=O)Nc2nccs2)cc1C	TEAD-YAP block 75
Oc1ccc(O)c(/C=N\Nc2nnc3c(n2)[nH]c2ccccc23)c1	TEAD-YAP block 50
CCCc1ccc2c(N)c(C(=O)N3c4ccccc4Sc4ccccc43)sc2n1	none
CCC(=O)N1c2ccccc2C(=C2SC(C(=O)OC)=C(C(=O)OC)S2)C(=S)C1(C)C	none
COC(=O)c1ccc(NC(=O)c2c(NCc3ccc(OC)c(OC)c3)sc3c2CCC(C)C3)cc1 (configuration not stated)	none
COc1cc(C(=O)Nc2ccc3c(c2)Nc2ccccc2CC3)cc(OC)c1OC	TEAD-YAP block 61.9
O=C(NC1CCCCCC1)c1cccc(N2CCCC2=O)c1	TEAD-YAP block 61
CC(=O)c1cccc(-c2nc(Nc3ccc(N4CCOCC4)cc3)c3[nH]cnc3n2)c1	none
CC(C)C(NC(=O)CN(c1ccccc1Br)S(C)(=O)=O)C(C)C	FBW7 activator 2.4
CN(C)C(=O)CSc1nnc(-c2ccco2)n1C	FBW7 activator 2.1
COc1ccc(CNC(=O)c2cc(-c3cn[nH]c3)ccc2NC(=O)C2COc3ccc(OC)cc3C2)cc1 (configuration not stated)	none
COc1ccc(S(=O)(=O)NCC(c2ccc3c(c2)CCN3C)N2CCN(C)CC2)cc1 (configuration not stated)	none
Fc1ccccc1CN1CCN(C2CCN(Cc3ccccc3)CC2)CC1	none
COc1ccc(/C=N/Nc2ccc(C(=O)O)cc2)cc1Br	TEAD-YAP block 45
O=C(NCC1COc2ccccc2O1)c1cnc(N2CCN(c3ccccn3)CC2)c2ccccc12 (configuration not stated)	TEAD-YAP block 41.2
c1ccc(-c2cn3c4c(sc3n2)CCCC4)cc1	TEAD-YAP block 85
CC1=NN(c2ccccc2)C(=O)C1N=Nc1cccc(O)c1 (configuration not stated)	TEAD-YAP block 49
COc1cc(C(=O)Nc2ccc(O)cc2)cc(OC)c1OC	none
O=C(Nc1ccc(N2CCOCC2)cc1)c1ccnc(Nc2ccc(N3CCOCC3)cc2)c1	none
O=C(C[n+]1ccc2ccccc2c1)c1ccc2c(c1)OCCO2	none
Cc1cc2c(cc1S(=O)(=O)NC1CCCC1)n(C)c(=O)c(=O)n2C	none
Cc1cccc(-n2cc(-c3cc4ccccc4oc3=O)[nH]c2=S)c1	TEAD-YAP block 81
CC(=O)N(C1=C(N(C)C)C(=O)c2ccccc2C1=O)c1ccc(F)c(F)c1	TEAD-YAP block 99
Nc1ccc(-c2cnc3c(Nc4ccccc4)nccn23)cc1	TEAD-YAP block 53
O=C(Oc1ccc([N+](=O)[O-])c2cccnc12)c1ccccc1	TEAD-YAP block 57.0, MITF primary 81.7
CCC(C)(C)c1ccc(OCCCC[n+]2cccc(C)c2C)c(C(C)(C)CC)c1	TEAD-YAP block 88
CCOC(=O)C1=C(N)n2c(s/c(=C/c3cccs3)c2=O)=C(C(=O)OCC)C1c1cccs1 (configuration not stated)	TEAD-YAP block 41
COc1cccc(Oc2c(C)oc3cc(OS(C)(=O)=O)ccc3c2=O)c1	TEAD-YAP block 44
COc1ccc(C2c3[nH]c4ccccc4c3CCN2C(=O)C(C)(C)O)cc1C (configuration not stated)	none

Compound activity deposited in PubChem by The Scripps Research Institute Molecular Screening Center.
